Values joined by “and” are separate entries in the source; they are usually repeats but may differ in a detail not shown here. Identical values can stand only once. Inconclusive results are not listed. Active and inactive are the calls of the source. Unless noted, calls come from the whole dose curve.
Assays:
[1] = MultiTox-Fluor Cytotoxicity Assay - LYMP1-001 - Live Cells (AID 947; active = well fitted curve in the direction sought with a large enough effect; an effect the other way counts as inactive or inconclusive;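 note: 0% = DMSO only and full inhibition = tetraoctylammonium bromide control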)
[2] = MultiTox-Fluor Cytotoxicity Assay - LYMP1-002 - Dead Cells (AID 960; active = well fitted curve in the direction sought with a large enough effect; an effect the other way counts as inactive or inconclusive;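 note: 0% = DMSO and 100% = tetraoctylammonium bromide; nearly all actives have a fitted effect of over 60% in size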)
In short: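 Human lymphoblastoid LYMP1-002 cells, 2500/well, treated 16 h at 37 C; dead-cell protease cleavage of bis-AAF-R110 read by fluorescence (485/520); normalized to DMSO and 15 uM tetraoctylammonium bromide; AC50 from Hill fit.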

[3] = Cell Viability - LYMP2-004 (AID 966; active = well fitted curve in the direction sought with a large enough effect; an effect the other way counts as inactive or inconclusive;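 note: plate controls were DMSO only for no effect and tetraoctylammonium bromide control for full effect; nearly all actives have a fitted effect of over 65% in size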)
In short: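 Lymphoblastoid LYMP2-004 cells, 2500 per well, were preincubated for 5 hr and then treated with compound for 24 h at 37 C in complete medium. Viability was read as cellular ATP by CellTiter-Glo luminescence, and AC50 values were taken from Hill fits to concentration-response data.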

[4] = Cell Viability - LYMP2-009 (AID 968; active = well fitted curve in the direction sought with a large enough effect; an effect the other way counts as inactive or inconclusive;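 note: series mostly up to about 92 µM; 0% = DMSO alone and the full-kill end = tetraoctylammonium bromide at 92 µM; nearly all actives have a fitted effect of over 55% in size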)
[5] = target: Estrogen receptor (Homo sapiens) (UniProt P03372); assay: qHTS assay for small molecule antagonists of estrogen receptor alpha signaling (AID 588513; active = well fitted curve in the direction sought with a large enough effect in the signal ratio, with a control signal flat, not every such curve was filed as active; the % refers to the signal ratio; note: % is set by controls: 0 for no effect and ±100 for the full control effect)
In short: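 Beta-lactamase reporter, antagonist mode, HEK 293 GripTite cells; 0.5nM E2 stimulus, 18 h, 37 C; CCF4 dye 2 h RT; fluorescence. IC50 and efficacy from Hill fits, normalized to E2 and DMSO.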

[6] = target: Estrogen receptor (Homo sapiens) (UniProt P03372); assay: qHTS assay for small molecule agonists of estrogen receptor alpha signaling (AID 588514); note: nearly all actives have a fitted effect of over 70% in size; note: potency is the fitted concentration of half-maximal effect;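 for activation: 0% = vehicle only and 100% = reference agonist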
In short: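 ER-alpha-UAS-bla GripTite HEK293 cells, 5000/well in 2% charcoal/dextran-stripped FBS medium, treated with compound titrations 18 h at 37 C. CCF4 beta-lactamase read by fluorescence after 2 h RT; normalised to 20 nM 17-beta-estradiol (100%) and DMSO (0%), Hill fit for EC50 and efficacy.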

[7] = target: Bile acid receptor (Homo sapiens) (UniProt Q96RI1); assay: qHTS assay for small molecule agonists of farnesoid X receptor signaling (AID 588527); settings: HEK293T FXR-UAS-bla, beta-lactamase ratio, 16 h; stronger effect = higher value;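 note: series mostly up to about 77 µM; 0% = vehicle basal and 100% = reference agonist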
In short: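 Read-out: beta-lactamase reporter fluorescence with CCF4 substrate in GeneBLAzer FXR-UAS-bla HEK293T cells, after 16 h compound exposure at 37 C. Response scaled between DMSO basal (0%) and chenodeoxycholic acid at 100 uM (100%).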

[8] = target: Glucocorticoid receptor (Homo sapiens) (UniProt P04150); assay: qHTS assay for small molecule agonists of glucocorticoid receptor signaling (AID 588532; active = well fitted curve in the direction sought with a large enough effect in the signal ratio, with a control signal flat; the % refers to the signal ratio;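 note: 100% = dexamethasone at 0.1 µM and 0% = DMSO only wells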); settings: HeLa MMTV-bla, beta-lactamase ratio, agonist, 18 h; stronger effect = higher value; percent of dexamethasone control, DMSO zero
In short: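 Using MMTV-bla HeLa cells in medium with 1% stripped FBS and 25 mM HEPES, compounds were titrated and incubated overnight-length (18 h). Beta-lactamase cleavage of CCF4 was quantified by dual-emission fluorescence.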

[9] = target: Glucocorticoid receptor (Homo sapiens) (UniProt P04150); assay: qHTS assay for small molecule antagonists of glucocorticoid receptor signaling (AID 588533; active = well fitted inhibition curve with a large enough effect in the signal ratio, with a control signal flat, not every such curve was filed as active; the % refers to the signal ratio;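 note: cells stimulated with 2 nM dexamethasone as agonist; % is set by controls: 0 for no effect and ±100 for the full control effect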)
In short: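 Antagonist-mode qHTS: compound titrations added to GRE-bla HeLa cells, then dexamethasone 2 nM final; 18 h, 37 C. CCF4 FRET fluorescence normalized to dexamethasone and DMSO; IC50 from Hill fit.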

[10] = qHTS assay for small molecule antagonists of peroxisome proliferator-activated receptor delta signaling (AID 588535; active = well fitted inhibition curve with a large enough effect in the signal ratio, with a control signal flat, not every such curve was filed as active; the % refers to the signal ratio;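 for max response: cells co-treated with a PPAR-delta agonist as stimulator during compound exposure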); settings: HEK293T PPARd-UAS-bla, beta-lactamase FRET ratio, 18 h; 460 nm channel
In short: (§1)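 HEK293T PPAR-delta-UAS-bla cells, 4000/well, 2% charcoal/dextran FBS; 5 h 37 C; cpd titration; 18 h 37 C; CCF4 2 h RT; FI 460/530 nm; Hill fit → IC50, efficacy.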

[11] = target: Peroxisome proliferator-activated receptor delta (Homo sapiens) (UniProt Q03181); assay: as above
In short: as §1

[12] = target: Peroxisome proliferator-activated receptor gamma (Homo sapiens) (UniProt P37231); assay: qHTS assay for small molecule agonists of peroxisome proliferator-activated receptor gamma signaling (AID 588536; active = well fitted curve in the direction sought with a large enough effect in the signal ratio, with a control signal flat, not every such curve was filed as active; the % refers to the signal ratio;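 note: 0% = DMSO basal wells and 100% = rosiglitazone at 2 µM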)
In short: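 Test agents, titrated, stimulated HEK293 UAS-bla cells overnight (16 h, 37 C). Substrate CCF4 was then added for two hours at room temperature before fluorescence reading.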

[13] = target: Vitamin D3 receptor (Homo sapiens) (UniProt P11473); assay: qHTS assay for small molecule antagonists of vitamin D receptor signaling (AID 588541);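 note: receptor activated by calcitriol during compound treatment; series mostly up to about 77 µM; % is set by controls: 0 for no effect and ±100 for the full control effect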
In short: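 Antagonist-mode beta-lactamase reporter assay: HEK293T VDR-UAS-bla cells were exposed to titrated compound alongside 1-alpha,25-dihydroxyvitamin D3 at 3 nM final for 16 h. Values were normalized to the 50 nM agonist control and DMSO basal, with IC50 and efficacy from Hill equation fits.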

[14] = target: Vitamin D3 receptor (Homo sapiens) (UniProt P11473); assay: qHTS assay for small molecule agonists of vitamin D receptor signaling (AID 588543);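 note: 0% = DMSO basal and 100% = reference agonist control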
In short: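 β-lactamase reporter, VDR-UAS-bla HEK293T, agonist mode. Cells plated 5 h at 37 °C, compound titration 16 h at 37 °C, CCF4 dye 2 h RT, ratio 460/530 nm. Hill fit → EC50, efficacy vs 50 nM 1α,25-(OH)2D3.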

[15] = qHTS assay for small molecule activators of the p53 signaling pathway (AID 651743; active = well fitted activation curve with a large enough effect in the signal ratio, not every such curve was filed as active; the % refers to the signal ratio; note: series mostly up to about 92 µM; % of control where 0% means no effect); settings: HCT-116 p53RE-bla, beta-lactamase FRET ratio, 16 h; activation: stronger effect = higher value
In short: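 Read-out is fluorescence intensity from the LiveBLAzer B/G FRET substrate, added for 2 hours at room temperature after HCT-116 p53RE-bla cells had been incubated with compounds for 16 hours at 37 C.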

[16] = qHTS assay for small molecule disruptors of the mitochondrial membrane potential - 1 hr assay (AID 651754); note: % is set by controls: 0 for no effect and ±100 for the full control effect; nearly all actives have a fitted effect of over 35% in size
In short: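 HepG2 cells, attached overnight, were exposed to compound for 1 hr at 37C, then stained 30 min with a potentiometric dye. Ratio of red aggregate (590nm) to green monomer (535nm) fluorescence reports membrane potential; collapse shifts signal toward green.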

[17] = target: Nuclear receptor ROR-gamma (Homo sapiens) (UniProt P51449); assay: qHTS assay for small molecule antagonists of the retinoid-related orphan receptor gamma (ROR-gamma) signaling pathway (AID 651802; active = well fitted curve in the direction sought with a large enough effect; an effect the other way counts as inactive or inconclusive; note: nearly all actives have a fitted effect of over 60% in size; note: potency is the fitted concentration of half-maximal effect)
In short: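 CHO cells with TET-inducible ROR-gamma and RORE-luciferase reporter, dosed then doxycycline-induced. After 16 h at 37C, One-Glo luminescence read; decreased signal indicates antagonism.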

[18] = qHTS assay for small molecule antagonists of the retinoid-related orphan receptor gamma (ROR-gamma) signaling pathway - cell viability counter screen (AID 720652; active = well fitted curve in the direction sought with a large enough effect in the repeat runs; an effect the other way counts as inactive or inconclusive;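 note: series mostly up to about 92 µM; compound exposure lasted 16 hr before ATP read; % is set by controls: 0 for no effect and ±100 for the full control effect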)
In short: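 CHO cells carrying TET-inducible ROR and RORE-luciferase reporter, plated 5 hr, then dosed with compound plus doxycycline. After 16 hr at 37 C, viability read as intracellular ATP by CellTiter-Glo luminescence.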

[19] = qHTS assay for small molecule activators of the human pregnane X receptor (PXR) signaling pathway (AID 720659; call rule not given here; note: 0% is about no effect)
[20] = target: Nuclear receptor subfamily 1 group I member 2 (Rattus norvegicus) (UniProt Q9R1A7); assay: qHTS assay for small molecule activators of the rat pregnane X receptor (rPXR) signaling pathway (AID 651751; call rule not given here; note: 0% is about no effect); settings: rPXR reporter cells, luciferase (One-Glo), 24 h
Nuclear receptor subfamily 1 group I member 2 (Rattus norvegicus), sequence (Q9R1A7 whole entry, looked up): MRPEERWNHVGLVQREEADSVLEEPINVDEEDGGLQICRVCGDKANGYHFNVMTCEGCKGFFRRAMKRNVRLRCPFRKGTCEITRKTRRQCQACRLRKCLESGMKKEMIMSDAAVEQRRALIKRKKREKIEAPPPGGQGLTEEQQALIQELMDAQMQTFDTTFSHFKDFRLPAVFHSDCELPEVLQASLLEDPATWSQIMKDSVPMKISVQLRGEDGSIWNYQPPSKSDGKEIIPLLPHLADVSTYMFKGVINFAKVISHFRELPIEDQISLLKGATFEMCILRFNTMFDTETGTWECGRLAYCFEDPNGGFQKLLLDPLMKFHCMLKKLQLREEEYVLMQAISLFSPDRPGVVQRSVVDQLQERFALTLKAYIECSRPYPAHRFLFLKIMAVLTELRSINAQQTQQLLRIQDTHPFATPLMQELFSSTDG

Peroxisome proliferator-activated receptor delta (Homo sapiens), sequence (Q03181 whole entry, looked up): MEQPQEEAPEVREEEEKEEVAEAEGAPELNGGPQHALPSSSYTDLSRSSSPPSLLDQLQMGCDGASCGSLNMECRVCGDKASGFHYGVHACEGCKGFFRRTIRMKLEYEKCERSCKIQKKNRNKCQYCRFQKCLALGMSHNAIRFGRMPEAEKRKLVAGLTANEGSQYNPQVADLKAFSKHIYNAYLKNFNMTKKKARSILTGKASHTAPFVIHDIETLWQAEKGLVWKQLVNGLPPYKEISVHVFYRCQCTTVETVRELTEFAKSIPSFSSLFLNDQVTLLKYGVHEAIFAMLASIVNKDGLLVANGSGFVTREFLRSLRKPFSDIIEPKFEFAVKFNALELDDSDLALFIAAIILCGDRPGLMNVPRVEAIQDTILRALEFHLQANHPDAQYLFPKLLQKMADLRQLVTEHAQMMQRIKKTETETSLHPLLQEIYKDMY
Nuclear receptor ROR-gamma (Homo sapiens), sequence (P51449 whole entry, looked up): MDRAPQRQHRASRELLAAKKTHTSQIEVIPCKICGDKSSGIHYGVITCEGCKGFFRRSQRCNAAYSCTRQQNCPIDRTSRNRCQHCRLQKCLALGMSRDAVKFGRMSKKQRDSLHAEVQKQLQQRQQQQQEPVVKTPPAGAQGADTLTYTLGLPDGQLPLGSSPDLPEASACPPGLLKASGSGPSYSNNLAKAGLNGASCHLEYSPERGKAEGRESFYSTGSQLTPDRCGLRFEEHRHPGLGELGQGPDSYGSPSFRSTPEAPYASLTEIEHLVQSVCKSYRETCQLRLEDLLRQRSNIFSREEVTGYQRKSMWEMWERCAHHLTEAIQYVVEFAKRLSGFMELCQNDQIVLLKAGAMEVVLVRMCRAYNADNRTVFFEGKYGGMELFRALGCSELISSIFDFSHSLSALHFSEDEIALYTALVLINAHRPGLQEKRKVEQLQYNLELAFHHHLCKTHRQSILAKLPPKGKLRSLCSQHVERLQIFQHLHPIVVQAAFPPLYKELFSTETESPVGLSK
Estrogen receptor (Homo sapiens), sequence (P03372 whole entry, looked up): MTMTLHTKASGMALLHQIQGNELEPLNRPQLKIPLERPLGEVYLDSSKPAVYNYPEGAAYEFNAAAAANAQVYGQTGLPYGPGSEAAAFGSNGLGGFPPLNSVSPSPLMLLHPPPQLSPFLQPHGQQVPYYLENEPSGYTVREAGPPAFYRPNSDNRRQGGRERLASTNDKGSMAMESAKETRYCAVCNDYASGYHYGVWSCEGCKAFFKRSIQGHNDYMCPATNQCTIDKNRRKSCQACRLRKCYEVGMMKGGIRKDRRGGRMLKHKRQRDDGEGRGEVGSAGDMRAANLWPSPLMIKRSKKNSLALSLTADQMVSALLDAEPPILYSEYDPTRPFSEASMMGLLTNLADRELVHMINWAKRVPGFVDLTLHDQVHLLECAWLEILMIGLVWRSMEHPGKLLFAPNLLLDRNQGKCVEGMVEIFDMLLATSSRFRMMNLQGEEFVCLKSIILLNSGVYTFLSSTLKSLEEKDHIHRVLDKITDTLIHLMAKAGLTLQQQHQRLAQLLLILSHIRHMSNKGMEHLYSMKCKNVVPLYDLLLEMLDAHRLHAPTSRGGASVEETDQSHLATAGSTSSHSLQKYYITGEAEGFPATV
Vitamin D3 receptor (Homo sapiens), sequence (P11473 whole entry, looked up): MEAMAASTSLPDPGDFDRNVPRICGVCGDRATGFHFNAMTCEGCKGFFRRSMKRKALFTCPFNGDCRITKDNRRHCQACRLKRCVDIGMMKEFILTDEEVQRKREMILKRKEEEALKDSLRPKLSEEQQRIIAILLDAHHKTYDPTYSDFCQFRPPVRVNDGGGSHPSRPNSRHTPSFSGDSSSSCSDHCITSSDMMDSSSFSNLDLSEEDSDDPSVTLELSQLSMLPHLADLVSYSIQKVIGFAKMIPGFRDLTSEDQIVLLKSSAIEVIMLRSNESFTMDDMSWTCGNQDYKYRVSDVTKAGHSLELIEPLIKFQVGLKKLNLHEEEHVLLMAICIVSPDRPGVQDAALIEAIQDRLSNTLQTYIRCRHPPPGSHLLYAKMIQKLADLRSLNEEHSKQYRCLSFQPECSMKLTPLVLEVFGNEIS
Bile acid receptor (Homo sapiens), sequence (Q96RI1 whole entry, looked up): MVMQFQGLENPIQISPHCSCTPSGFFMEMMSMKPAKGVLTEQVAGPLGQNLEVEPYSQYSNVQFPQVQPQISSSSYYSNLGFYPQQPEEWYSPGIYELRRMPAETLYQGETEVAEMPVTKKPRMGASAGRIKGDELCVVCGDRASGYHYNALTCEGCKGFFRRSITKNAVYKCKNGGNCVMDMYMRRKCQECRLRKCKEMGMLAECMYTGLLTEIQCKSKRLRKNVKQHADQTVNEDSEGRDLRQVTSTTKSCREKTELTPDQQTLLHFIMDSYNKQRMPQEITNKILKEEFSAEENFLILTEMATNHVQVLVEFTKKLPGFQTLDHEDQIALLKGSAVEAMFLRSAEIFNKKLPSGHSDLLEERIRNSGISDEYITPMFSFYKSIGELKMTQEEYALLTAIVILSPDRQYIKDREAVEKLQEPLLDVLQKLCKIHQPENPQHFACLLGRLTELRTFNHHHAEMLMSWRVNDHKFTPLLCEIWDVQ
Peroxisome proliferator-activated receptor gamma (Homo sapiens), sequence (P37231 whole entry, looked up): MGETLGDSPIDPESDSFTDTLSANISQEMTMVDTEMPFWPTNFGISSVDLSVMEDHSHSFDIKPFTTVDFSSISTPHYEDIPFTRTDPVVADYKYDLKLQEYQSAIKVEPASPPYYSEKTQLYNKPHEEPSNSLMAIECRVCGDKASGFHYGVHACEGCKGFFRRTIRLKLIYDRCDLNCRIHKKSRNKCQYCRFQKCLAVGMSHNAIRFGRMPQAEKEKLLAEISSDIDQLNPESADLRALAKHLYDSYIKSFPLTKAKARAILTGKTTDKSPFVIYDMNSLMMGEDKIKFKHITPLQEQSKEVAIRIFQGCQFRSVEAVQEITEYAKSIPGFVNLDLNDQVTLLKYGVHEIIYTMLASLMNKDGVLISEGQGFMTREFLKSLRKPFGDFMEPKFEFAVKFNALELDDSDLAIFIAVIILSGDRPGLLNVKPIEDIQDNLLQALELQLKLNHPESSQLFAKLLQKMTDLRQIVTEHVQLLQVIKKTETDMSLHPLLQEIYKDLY
Glucocorticoid receptor (Homo sapiens), sequence (P04150 whole entry, looked up): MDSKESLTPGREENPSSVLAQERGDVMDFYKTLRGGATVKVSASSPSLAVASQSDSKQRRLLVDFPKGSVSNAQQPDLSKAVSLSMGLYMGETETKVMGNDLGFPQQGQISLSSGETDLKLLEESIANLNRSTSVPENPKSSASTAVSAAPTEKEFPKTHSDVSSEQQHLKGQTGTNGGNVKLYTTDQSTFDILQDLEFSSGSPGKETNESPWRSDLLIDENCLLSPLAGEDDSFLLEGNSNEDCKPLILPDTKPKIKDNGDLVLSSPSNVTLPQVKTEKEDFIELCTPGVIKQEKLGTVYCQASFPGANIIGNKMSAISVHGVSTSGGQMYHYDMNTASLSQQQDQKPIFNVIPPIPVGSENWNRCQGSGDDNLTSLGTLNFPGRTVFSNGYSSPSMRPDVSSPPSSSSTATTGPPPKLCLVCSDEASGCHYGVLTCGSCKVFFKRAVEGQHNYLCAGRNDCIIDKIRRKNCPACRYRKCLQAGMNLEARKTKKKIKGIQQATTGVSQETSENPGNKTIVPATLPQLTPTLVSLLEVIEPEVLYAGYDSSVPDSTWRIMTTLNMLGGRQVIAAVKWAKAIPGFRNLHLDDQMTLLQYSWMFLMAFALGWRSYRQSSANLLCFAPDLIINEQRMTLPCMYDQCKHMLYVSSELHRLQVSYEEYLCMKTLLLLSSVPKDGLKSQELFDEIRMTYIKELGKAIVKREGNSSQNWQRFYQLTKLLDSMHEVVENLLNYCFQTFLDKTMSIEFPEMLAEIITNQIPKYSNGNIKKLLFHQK

OCC(Br)CBr (stereo not drawn)
7.4%: max response [10]
inactive: Potency [1] | Potency [2] | Potency [3] | Potency [4] | Potency [5] | Potency [6] | activation [7] 0.562% | activation [8] 4.78% | Potency [9] | Potency [11] | outcome [12] | outcome [13] | outcome [14] | activation [15] 1.53% | Potency [16] | Potency [17] | Potency [18] | outcome [19]

Brc1ccc(Oc2cc(Br)c(Br)cc2Br)c(Br)c1
inactive: Potency [1] | Potency [2] | Potency [3] | Potency [4] | Potency [5] | Potency [6] | activation [7] 0.173% and 5.65% | Potency [11] | outcome [13] | outcome [14] | activation [15] -4.19% | Potency [18]
18.7% and 4.79%: max response [10]

C=C(C)C#N
inactive: Potency [1] | Potency [2] | Potency [3] | Potency [5] | activation [7] 0.805% and -0.908% | outcome [13] | outcome [14] | activation [15] -0.28% and -1.48% | Potency [17] | Potency [18] | max response [20] 2.68% and -1.1% | outcome [19]
active: Potency [6] 35.5 µM

Cc1ccc(O)c(C)c1
-17.8% and 29.7%: max response [10]
inactive: Potency [1] | Potency [2] | Potency [3] | Potency [4] | Potency [5] | Potency [6] | activation [8] 12.9% and 20.9% | Potency [9] | Potency [11] | outcome [12] | activation [15] -2.98% and 8.45% and 2.43% | Potency [16] | Potency [17] | Potency [18] | max response [20] -2.91% and 1.12% and -5.05%

Cc1cccc(C#N)c1
inactive: Potency [1] | Potency [2] | Potency [3] | Potency [4] | Potency [5] | Potency [6] | activation [7] -2.16% | activation [8] -3.56% | Potency [9] | Potency [11] | outcome [12] | outcome [13] | outcome [14] | activation [15] -3.72% | Potency [16] | Potency [17] | Potency [18] | max response [20] -0.906% | outcome [19]
57%: max response [10]

C=CC1CC=CCC1 (stereo not drawn)
33.6% and -2.58%: max response [10]
inactive: Potency [1] | Potency [2] | Potency [3] | Potency [4] | Potency [5] | Potency [6] | activation [7] 1.2% and -0.94% | activation [8] -1.79% and -4.91% | Potency [9] | Potency [11] | outcome [12] | outcome [13] | outcome [14] | activation [15] -3.44% | Potency [16] | max response [20] -0.819% and 2.71% | outcome [19]

CCOP(=S)(OCC)Oc1ccc([N+](=O)[O-])cc1
inactive: Potency [1] | Potency [2] | Potency [3] | Potency [4] | activation [8] 1.36% and 0.403% and 5.24% | Potency [9] | Potency [11] | outcome [12] | activation [15] -1.79% and -1.31% and 2.7% | Potency [17] | Potency [18]
12.5% and -2.14%: max response [10]

CC(C)(OO)c1ccccc1
-33%: max response [10]
active: Potency [17] 42.2 µM
inactive: Potency [2] | Potency [5] | activation [7] -0.414% and -0.341% | activation [8] 1.9% and -7.5% | Potency [9] | Potency [11] | outcome [12] | outcome [13] | outcome [14] | activation [15] 0.437% and -4.93% | Potency [16] | max response [20] 7.13% and -0.342% | outcome [19]

Oc1ccc(Cl)cc1Cl
inactive: Potency [3] | Potency [4] | Potency [5] | Potency [6] | activation [7] -2.46% and -2.63% | activation [8] -5.35% and -2.01% | Potency [9] | Potency [11] | outcome [12] | outcome [13] | outcome [14] | activation [15] 1.07% and -2.53% | Potency [16] | Potency [17] | Potency [18] | max response [20] 0.337% and 1.54% | outcome [19]
0.988%: max response [10]

C=CC(=C)C
inactive: Potency [1] | Potency [3] | Potency [4] | Potency [5] | Potency [6] | activation [7] -1.71% | activation [8] -4.98% | Potency [9] | Potency [11] | outcome [12] | outcome [13] | outcome [14] | activation [15] -2.92% | Potency [16] | Potency [17] | Potency [18] | max response [20] 11% | outcome [19]
-16.7%: max response [10]
